Experimental findings from PubChem BioAssay (NCI) are described below.

What all share (assay): NCI-60 one-dose screen, 48 h (100 = growth as untreated, 0 = no growth, -100 = all killed)
One experiment concerns HT29 colon. Conditions: 10 µM unless noted.
The test system of the next experiment is SNB-75 CNS. Conditions: 10 µM unless noted.
The next experiment relates to SNB-19 CNS. Conditions: 10 µM unless noted.
The next experiment deals with U251 CNS. The note with it: 10 µM unless noted.
Another experiment concerns PC-3 prostate. The note with it: 10 µM unless noted.
Another experiment relates to SK-MEL-5 melanoma. The note with it: 10 µM unless noted.
The subject of the next experiment is UACC-62 melanoma. Conditions: 10 µM unless noted.
The test system of another experiment is LOX IMVI melanoma. Conditions: 10 µM unless noted.
The next experiment concerns SK-MEL-28 melanoma. The note with it: 10 µM.
Another experiment concerns SK-MEL-2 melanoma. The note with it: 10 µM unless noted.
For a further experiment, the system named is EKVX NSCLC. The note with it: 10 µM unless noted.
The next experiment relates to SN12C renal. Conditions: 10 µM unless noted.
Another experiment has as its system UO-31 renal. The note with it: 10 µM unless noted.
The next experiment has as its system TK-10 renal. The note with it: 10 µM unless noted.
The next experiment has as its system ACHN renal. The note with it: 10 µM unless noted.
In a further experiment the test system is CAKI-1 renal. The note with it: 10 µM unless noted.
A further experiment concerns A498 renal. The note with it: 10 µM unless noted.
Another experiment relates to CCRF-CEM leukemia. The note with it: 10 µM unless noted.
The test system of another experiment is MOLT-4 leukemia. Conditions: 10 µM unless noted.
The next experiment relates to SR leukemia. Conditions: 10 µM unless noted.

The panel holds about 83,000 compounds, 20% with a hit somewhere; the sample as a whole holds those more often.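 Interpretation: 100, growth as untreated; towards 0, rising growth inhibition; 0, no net growth; 0 to -100, cell death. Compounds scoring below 10 were considered active.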 Values without a mark were called inactive. Calls of active or inactive are those of the source.

Regarding `O=Cc1c(OCc2cnnn2CC(=O)Nc2ccc(Br)cc2)ccc2ccccc12`, the growth is 97.8% in the experiment on HT29 colon; 72.6% in the experiment on SNB-75 CNS; 90.4% in the experiment on SNB-19 CNS; 90.4% in the experiment with U251 CNS; 90.2% with PC-3 prostate; 93.9% with SK-MEL-5 melanoma. The growth is 68.4% in the experiment on UACC-62 melanoma; 79.5% in the experiment with LOX IMVI melanoma; 99.9% in the experiment with SK-MEL-28 melanoma; 102% in the experiment on SK-MEL-2 melanoma; 82.1% in the experiment on EKVX NSCLC; 92.9% with SN12C renal. Further, the growth with UO-31 renal was 66.3%; in the experiment with TK-10 renal, 93.7%; with ACHN renal, 80.1%; in the experiment on CAKI-1 renal it was 93.9%; in the experiment with A498 renal, 74.4%; with CCRF-CEM leukemia, 97.4%. The growth in the experiment on MOLT-4 leukemia was 93.7%; in the experiment with SR leukemia it was 95.9%.

`COc1ccc2oc(=O)cc(Cn3cc(Cn4cnc5c4c(=O)n(C)c(=O)n5C)nn3)c2c1`: the growth in the experiment with HT29 colon was 99%; in the experiment on SNB-75 CNS it was 93.8%; in the experiment with SNB-19 CNS, 99.5%; with U251 CNS, 101%; with PC-3 prostate, 102%; with SK-MEL-5 melanoma it was 98.9%. Also, the growth is 91.7% in the experiment with UACC-62 melanoma; 98.2% in the experiment with LOX IMVI melanoma; 105% in the experiment on SK-MEL-28 melanoma; 106% with SK-MEL-2 melanoma; 103% in the experiment with EKVX NSCLC; 95.9% in the experiment on SN12C renal. The growth with UO-31 renal is 83.3%; with TK-10 renal, 100%; with ACHN renal, 98.7%; in the experiment with CAKI-1 renal it was 95.3%; in the experiment with A498 renal it was 103%; with CCRF-CEM leukemia, 106%. The growth is 103% in the experiment with MOLT-4 leukemia and 106% with SR leukemia.

As for `C[C@@H](C(=O)NCCCC#Cc1cnc(Nc2ccc(C#N)cc2)nc1NC1CC1)N(C)C(=O)/C=C/CN(C)C`, the growth in the experiment on HT29 colon was 19.3%; in the experiment on SNB-75 CNS, 80.5%; with SNB-19 CNS, 58.9%; with U251 CNS, 21.4%; in the experiment with PC-3 prostate, 63.2%; in the experiment with SK-MEL-5 melanoma it was 35.9%. The growth with UACC-62 melanoma is 52.2%; with LOX IMVI melanoma it was 49%; with SK-MEL-28 melanoma, 52.1%; with SK-MEL-2 melanoma it was 65.3%; with EKVX NSCLC it was 33.5%; with SN12C renal it was 35.9%. Further, the growth in the experiment with UO-31 renal was 28.6%; in the experiment with TK-10 renal, 63%; in the experiment on ACHN renal it was 14.3%; in the experiment with CAKI-1 renal it was 60.1%; in the experiment with A498 renal, -5.21% (active); with CCRF-CEM leukemia, 13.8%. Moreover, the growth in the experiment on MOLT-4 leukemia was 7.9% (active); with SR leukemia, 9.79% (active).

With `O=C(/C=C/c1ccc(Cl)cc1)c1ccc(Nc2nc(NCCO)nc(Nc3ccc(Cl)cc3)n2)cc1`, the growth in the experiment with HT29 colon was 30.5%; in the experiment on SNB-75 CNS, 47.5%; in the experiment with SNB-19 CNS, 77.6%; in the experiment on U251 CNS it was 21.8%; in the experiment with PC-3 prostate, 53.1%; with SK-MEL-5 melanoma it was 81.5%. The growth in the experiment on UACC-62 melanoma is 60.7%; in the experiment with LOX IMVI melanoma, 37.2%; with SK-MEL-28 melanoma, 78.1%; in the experiment on SK-MEL-2 melanoma it was 96%; in the experiment on EKVX NSCLC, 59.1%; in the experiment with SN12C renal, 83.1%. For the same compound, the growth in the experiment with UO-31 renal was 57.3%; with TK-10 renal, 94.2%; in the experiment with ACHN renal, 57.2%; in the experiment with CAKI-1 renal it was 67.3%; in the experiment with A498 renal, 79.5%; with CCRF-CEM leukemia it was 47.2%. Further, the growth is 46.1% in the experiment with MOLT-4 leukemia and 23.2% in the experiment on SR leukemia.

For the compound `O=C(Cn1cc(COc2ncnc3c2cnn3-c2ccccc2)nn1)Nc1ccccn1`, the growth was 110% with HT29 colon; 71.9% in the experiment on SNB-75 CNS; 90.8% in the experiment on SNB-19 CNS; 95.7% in the experiment on U251 CNS; 90.3% in the experiment on PC-3 prostate; 92.3% in the experiment on SK-MEL-5 melanoma. Also, the growth in the experiment with UACC-62 melanoma is 80.8%; in the experiment on LOX IMVI melanoma it was 93.8%; in the experiment with SK-MEL-28 melanoma it was 97.3%; with SK-MEL-2 melanoma it was 101%; in the experiment with EKVX NSCLC, 86.2%; in the experiment on SN12C renal it was 94.6%. Besides, the growth in the experiment on UO-31 renal is 62.7%; in the experiment on TK-10 renal, 115%; in the experiment on ACHN renal, 91.1%; with CAKI-1 renal, 86.6%; in the experiment on A498 renal, 78.7%; in the experiment on CCRF-CEM leukemia, 96.7%. Moreover, the growth with MOLT-4 leukemia is 89.9%; in the experiment on SR leukemia it was 101%.

In the case of `COc1cccc(/C(C#N)=C/c2nc3c(N4CCOCC4)nc(Cl)nc3n2C)c1`, the growth in the experiment with HT29 colon is -49.8% (active); with SNB-75 CNS it was -17.2% (active); in the experiment on SNB-19 CNS, 55.6%; in the experiment with U251 CNS, -15.1% (active); with PC-3 prostate, -27.4% (active); with SK-MEL-5 melanoma it was 4.5% (active). In addition, the growth is -62.3% (active) with UACC-62 melanoma; -88.2% (active) in the experiment on LOX IMVI melanoma; -77.5% (active) in the experiment on SK-MEL-28 melanoma; -29.7% (active) in the experiment with SK-MEL-2 melanoma; -77.3% (active) with EKVX NSCLC; 12.8% in the experiment on SN12C renal. For the same compound, the growth is -95.9% (active) with UO-31 renal; -65.6% (active) with TK-10 renal; -98% (active) in the experiment with ACHN renal; -92.1% (active) with CAKI-1 renal; -2.48% (active) with A498 renal; 2.67% (active) in the experiment on CCRF-CEM leukemia. Further, the results for the growth in the experiment with MOLT-4 leukemia and with SR leukemia were -19.4% (active) and 5.6% (active), respectively.
